# Data taken from PubChem BioAssay (Tox21).
# Activity calls are given as the source filed them. Unless noted, calls come from the whole dose curve; as a rule, active = well fitted curve in the direction sought with a large enough effect in the repeat runs; inconclusive = weak or mixed curves; inactive = no such curve, though single readings can be large; an effect the other way counts as inactive or inconclusive.
# What was measured:
# [1] = qHTS assay for identifying genotoxic compounds that show differential cytotoxicity against isogenic chicken DT40 cell lines with known DNA damage response pathways - wild type cell line (AID 743012); note: nearly all actives have a fitted effect of over 60% in size; note: potency is the fitted concentration of half-maximal effect
# Method in brief: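 First, wild type DT40 cells were plated at 300 per well and equilibrated about 0.5 h at 37 C/5% CO2. Next, compounds in DMSO were added and exposure lasted 40 h. Finally, CellTiter-Glo was added for 30 min at room temperature and luminescence recorded.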
# [2] = qHTS assay to identify small molecule antagonists of the androgen receptor (AR) signaling pathway - cell viability counter screen (AID 743033; note: nearly all actives have a fitted effect of over 45% in size; note: potency is the fitted concentration of half-maximal effect)
# [3] = qHTS assay to identify small molecule antagonists of the androgen receptor (AR) signaling pathway using the MDA cell line - cell viability counter screen (AID 743041; note: nearly all actives have a fitted effect of over 45% in size; note: potency is the fitted concentration of half-maximal effect)
# Method in brief: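 R1881-driven MDA-kb2 AR-luc cells, 3,000/well, were dosed with library compounds for 16 h; cell health came from CellTiter-Fluor fluorescence in the reporter wells.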
# [4] = target: Estrogen receptor (Homo sapiens) (UniProt P03372); test: qHTS assay to identify small molecule agonists of the estrogen receptor alpha (ER-alpha) signaling pathway (AID 743075; calls by dose curve; note: potency is the fitted concentration of half-maximal effect)
# Sequence of Estrogen receptor (Homo sapiens) (P03372 whole entry, looked up): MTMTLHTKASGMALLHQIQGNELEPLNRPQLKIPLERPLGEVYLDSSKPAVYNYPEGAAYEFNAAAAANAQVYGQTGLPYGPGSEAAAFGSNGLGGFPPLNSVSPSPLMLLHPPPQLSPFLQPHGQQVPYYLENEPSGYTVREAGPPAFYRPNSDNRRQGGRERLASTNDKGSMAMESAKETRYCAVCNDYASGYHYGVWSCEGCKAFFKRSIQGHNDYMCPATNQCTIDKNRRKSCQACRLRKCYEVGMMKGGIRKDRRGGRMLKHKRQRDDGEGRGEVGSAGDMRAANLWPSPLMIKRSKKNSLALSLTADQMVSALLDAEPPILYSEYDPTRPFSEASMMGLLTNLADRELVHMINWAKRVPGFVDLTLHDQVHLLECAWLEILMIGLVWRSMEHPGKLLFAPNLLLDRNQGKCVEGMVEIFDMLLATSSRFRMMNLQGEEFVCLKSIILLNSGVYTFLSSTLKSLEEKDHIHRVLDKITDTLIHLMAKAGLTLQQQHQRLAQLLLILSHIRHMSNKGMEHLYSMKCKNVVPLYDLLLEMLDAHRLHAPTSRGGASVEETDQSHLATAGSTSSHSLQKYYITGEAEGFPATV
# [5] = target: Estrogen receptor (Homo sapiens) (UniProt P03372); test: qHTS assay to identify small molecule agonists of the estrogen receptor alpha (ER-alpha) signaling pathway using the BG1 cell line (AID 743079); conditions: BG1Luc4E2 cells, ERE-luciferase agonist, 22 h; activation: at 70.3 µM (top of the series); note: nearly all actives have a fitted effect of over 20% in size
# [6] = qHTS assay to identify small molecule antagonists of the estrogen receptor alpha (ER-alpha) signaling pathway using the BG1 cell line (AID 743080; calls by dose curve;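 note: BG1 cells stimulated with 17beta-estradiol alongside compound; nearly all actives have a fitted effect of over 25% in size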; note: potency is the fitted concentration of half-maximal effect); conditions: BG1Luc4E2 ERE-luciferase antagonist mode, luminescence; activity change, negative = inhibition: at 70.3 µM (top of the series)
# Method in brief: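 BG1-Luc-4E2 cells (endogenous full-length ER-alpha, 4xERE luciferase) hormone-starved 5 days in charcoal-stripped FBS, plated 4,000/well for 24 h, then compound plus 17beta-estradiol for 21.5 h at 37 C; ONE-Glo luminescence read.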
# [7] = qHTS assay to identify small molecule antagonists of the estrogen receptor alpha (ER-alpha) signaling pathway using the BG1 cell line - cell viability counter screen (AID 743081);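 note: compound given together with 17beta-estradiol as the ER stimulus; nearly all actives have a fitted effect of over 45% in size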
# Aromatase (Homo sapiens) = Aromatase (Homo sapiens) (UniProt P11511); test: qHTS assay to identify aromatase inhibitors (AID 743083); note: nearly all actives have a fitted effect of over 55% in size; note: potency is the fitted concentration of half-maximal effect
# Sequence of Aromatase (Homo sapiens) (P11511 whole entry, looked up): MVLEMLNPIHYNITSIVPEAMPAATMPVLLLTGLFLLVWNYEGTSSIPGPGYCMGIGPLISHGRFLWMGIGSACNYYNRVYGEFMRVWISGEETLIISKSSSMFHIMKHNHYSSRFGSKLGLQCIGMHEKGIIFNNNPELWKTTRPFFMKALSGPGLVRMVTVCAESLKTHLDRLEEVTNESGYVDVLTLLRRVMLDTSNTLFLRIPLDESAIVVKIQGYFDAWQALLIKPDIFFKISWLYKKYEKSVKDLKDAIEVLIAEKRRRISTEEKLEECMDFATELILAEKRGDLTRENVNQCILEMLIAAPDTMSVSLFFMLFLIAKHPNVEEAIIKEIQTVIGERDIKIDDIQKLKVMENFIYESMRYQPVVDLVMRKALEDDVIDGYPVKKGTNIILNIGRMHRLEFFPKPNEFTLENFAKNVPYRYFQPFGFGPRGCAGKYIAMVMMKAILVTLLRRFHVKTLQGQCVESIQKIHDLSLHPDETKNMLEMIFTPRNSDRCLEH
# [8] = qHTS assay for identifying genotoxic compounds that show differential cytotoxicity against isogenic chicken DT40 cell lines with known DNA damage response pathways - Rad54/Ku70 mutant cell line (AID 743015); note: nearly all actives have a fitted effect of over 60% in size; note: potency is the fitted concentration of half-maximal effect
# [9] = target: Androgen receptor (Homo sapiens) (UniProt P10275); test: qHTS assay to identify small molecule antagonists of the androgen receptor (AR) signaling pathway (AID 743035; active = well fitted inhibition curve with a large enough effect in the signal ratio in the repeat runs, not every such curve was filed as active; inconclusive = weak or mixed curves, or effect the other way; inactive = no such curve, though single readings can be large or run the other way; the % refers to the signal ratio)
# Sequence of Androgen receptor (Homo sapiens) (P10275 whole entry, looked up): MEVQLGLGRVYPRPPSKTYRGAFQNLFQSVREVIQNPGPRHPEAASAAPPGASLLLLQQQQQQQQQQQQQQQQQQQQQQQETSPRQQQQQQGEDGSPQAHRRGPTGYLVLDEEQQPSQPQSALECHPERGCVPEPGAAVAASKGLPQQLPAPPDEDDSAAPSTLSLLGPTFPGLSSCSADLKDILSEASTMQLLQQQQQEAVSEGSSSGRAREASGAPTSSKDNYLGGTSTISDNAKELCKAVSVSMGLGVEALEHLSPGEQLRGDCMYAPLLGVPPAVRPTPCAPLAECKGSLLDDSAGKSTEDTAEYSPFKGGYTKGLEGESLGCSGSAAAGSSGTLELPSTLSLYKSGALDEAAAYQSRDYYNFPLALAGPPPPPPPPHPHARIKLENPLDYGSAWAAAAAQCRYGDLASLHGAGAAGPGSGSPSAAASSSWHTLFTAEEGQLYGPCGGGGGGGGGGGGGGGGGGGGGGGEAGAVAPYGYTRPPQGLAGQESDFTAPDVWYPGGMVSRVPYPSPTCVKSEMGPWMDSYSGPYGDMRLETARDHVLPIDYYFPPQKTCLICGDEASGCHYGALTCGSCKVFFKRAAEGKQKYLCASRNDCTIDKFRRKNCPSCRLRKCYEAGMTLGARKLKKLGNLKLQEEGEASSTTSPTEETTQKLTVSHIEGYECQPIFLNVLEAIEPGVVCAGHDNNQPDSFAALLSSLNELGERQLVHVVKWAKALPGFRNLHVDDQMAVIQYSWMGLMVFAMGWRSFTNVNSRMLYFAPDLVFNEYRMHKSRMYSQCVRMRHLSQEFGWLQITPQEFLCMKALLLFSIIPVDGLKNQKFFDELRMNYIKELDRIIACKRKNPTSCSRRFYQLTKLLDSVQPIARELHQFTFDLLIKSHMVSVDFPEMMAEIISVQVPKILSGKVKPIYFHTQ
# Method in brief: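 Beta-lactamase FRET read (2 h RT incubation with LiveBLAzer B/G) following 16 h of compound plus R1881 treatment of AR-UAS-bla HEK293 cells, which had been pre-incubated 4 h at 37C.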
# [10] = target: Androgen receptor (Homo sapiens) (UniProt P10275); test: qHTS assay to identify small molecule agonists of the androgen receptor (AR) signaling pathway using the MDA cell line (AID 743040; note: nearly all actives have a fitted effect of over 20% in size)
# Method in brief: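 After a 5 h incubation at 37C and 0% CO2, MDA-kb2 reporter cells were dosed with compounds in DMSO and kept 16 h under the same conditions. Luciferase activity was then read as luminescence with ONE-Glo.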
# [11] = target: Androgen receptor (Homo sapiens) (UniProt P10275); test: qHTS assay to identify small molecule antagonists of the androgen receptor (AR) signaling pathway using the MDA cell line (AID 743042; note: nearly all actives have a fitted effect of over 55% in size; note: potency is the fitted concentration of half-maximal effect)
# Method in brief: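 Antagonist mode: compounds plus R1881 agonist added to MDA-kb2 AR-luc cells, incubated 16 h at 37C. Luciferase reporter luminescence quantified, with multiplexed CellTiter-Fluor readout for cell viability.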
# [12] = qHTS assay to identify small molecule antagonists of the thyroid receptor (TR) signaling pathway - cell viability counter screen (AID 743064); note: nearly all actives have a fitted effect of over 50% in size; note: potency is the fitted concentration of half-maximal effect
# Method in brief: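 Counter screen for cytotoxicity: compound plus T3 (1 nM final) on GH3.TRE-Luc cells, 23.5 h at 37 °C, then fluorescence viability readout with CellTiter-Fluor.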
# [13] = qHTS assay to identify small molecule antagonists of the thyroid receptor (TR) signaling pathway (AID 743065); note: nearly all actives have a fitted effect of over 55% in size; note: potency is the fitted concentration of half-maximal effect
# Method in brief: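 Antagonism measured as loss of luciferase signal in GH3 cells stably carrying a TRE-luciferase reporter, co-treated with compound and T3 (1 nM final) for 23.5 h at 37 C. Viability was read in the same well by CellTiter-Fluor.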
# [14] = test system: thyroid hormone receptor (rat, GH3 cells); test: qHTS assay to identify small molecule agonists of the thyroid receptor (TR) signaling pathway (AID 743066; calls by dose curve)
# [15] = qHTS assay to identify small molecule antagonists of the estrogen receptor alpha (ER-alpha) signaling pathway - cell viability counter screen (AID 743074; calls by dose curve;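 note: HEK293 cells carrying ER-alpha-UAS-bla reporter stimulated with 17beta-estradiol; nearly all actives have a fitted effect of over 45% in size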; note: potency is the fitted concentration of half-maximal effect)
# [16] = qHTS assay for identifying genotoxic compounds that show differential cytotoxicity against isogenic chicken DT40 cell lines with known DNA damage response pathways - Rev3 mutant cell line (AID 743014); note: potency is the fitted concentration of half-maximal effect; nearly all actives have a fitted effect of over 55% in size
# [17] = target: Estrogen receptor (Homo sapiens) (UniProt P03372); test: qHTS assay to identify small molecule antagonists of the estrogen receptor alpha (ER-alpha) signaling pathway (AID 743069; active = well fitted curve in the direction sought with a large enough effect in the signal ratio in the repeat runs, not every such curve was filed as active; inconclusive = weak or mixed curves, or effect the other way; inactive = no such curve, though single readings can be large or run the other way; the % refers to the signal ratio; note: potency is the fitted concentration of half-maximal effect)
# Method in brief: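 Compound effects are measured against 17beta-estradiol stimulation in HEK293 cells with a UAS-controlled beta-lactamase reporter for ER-alpha. Exposure lasts 18 hr at 37C; LiveBLAzer B/G FRET substrate follows for 2 hr at room temperature.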
SMILES,Potency [1],Potency [2],Potency [3],Potency [4],Potency [5],Potency [6],Potency [7],Potency (Aromatase (Homo sapiens)),Potency [8],Potency [9],Potency [10],Potency [11],Potency [12],Potency [13],Potency [14],Potency [15],Potency [16],Potency [17]
COc1cc(C(=O)NS(=O)(=O)c2ccccc2C)ccc1Cc1cn(C)c2ccc(NC(=O)OC3CCCC3)cc12,inactive,inactive,inactive,inactive,inactive,inactive,inactive,inactive,,,,,,,,,,
CCN1CCN(c2cc(-c3ccc(F)cc3)c3c(n2)CCCCCC3)CC1,,inactive,inactive,,,,,inactive,inactive,inactive,inactive,inactive,13.3 µM (active),18.8 µM (active),inactive,inactive,,
CC1=C(/C=C/C(C)=C/C=C/C(C)=C\C=O)C(C)(C)CCC1,14.5 µM (active),29.3 µM (active),inactive,,,,,,13 µM (active),,,,25.8 µM (active),29 µM (active),inactive,,14.5 µM (active),
C=CC(=O)OCCOCC(CC)(COCCOC(=O)C=C)COCCOC(=O)C=C,6.37 µM (active),22.8 µM (active),,,,,,10.1 µM (active),5.06 µM (active),,,,inactive,inactive,inactive,inactive,4.51 µM (active),
CC(=O)Oc1ccc(C2(c3ccc(OC(C)=O)cc3)Oc3ccccc3NC2=O)cc1,,inactive,inactive,7.56 µM [inconclusive] (active),,,inactive,inactive,,,,,,5.96 µM (active),inactive,inactive,,8.49 µM [inconclusive] (active)
O=C1C=CC(=O)N1c1ccccc1,1.09 µM (active),12.3 µM (active),48.6 µM (active),,,,,10.9 µM (active),1.37 µM (active),,inactive,27.3 µM (active),4.86 µM (active),4.86 µM (active),inactive,,1.22 µM (active),
O=C(Nc1ccc(Cl)c(Cl)c1)c1cc(Cl)cc(Cl)c1O,6.11 µM (active),1.95 µM (active),12.2 µM (active),0.436 µM [inconclusive] (active),,4.86 µM (active),inactive,6.11 µM (active),4.86 µM (active),,,,4.86 µM (active),,inactive,2.45 µM (active),4.86 µM (active),
